In the library only some 10% were active in any assay of this set; here they are far more common.
Six1-Eya2 blk = qHTS Assay for Inhibitors of the Six1/Eya2 Interaction; AlphaScreen GST-Six1/His-Eya2 binding, biochemical; active compounds read low; activity change, % (test concentration not listed); 360,000 compounds, 0.56% hits; AID 651725, 2012; in the data active means activity change below about -65%; inconclusive means mostly about -30% to -63%
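Compounds are tested against tagged Six1 and Eya2 proteins bridged by glutathione donor and nickel acceptor beads; after a one-hour incubation at 37 °C without light, AlphaScreen emission is recorded.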
JMJD2A Tudor = qHTS Assay for Inhibitors of JMJD2A-Tudor Domain | AlphaScreen JMJD2A-Tudor / H3K4me3 peptide binding | Potency, µM (series often up to 114 µM), most hits filed as inhibitors | 390,000 compounds, 4.4% hits; further: nearly all actives have a fitted effect of over 50% in size
G9a block = qHTS Assay for Inhibitors of Histone Lysine Methyltransferase G9a; 350,000 compounds, 8.8% hits; Potency, µM (series often up to 102 µM), usual class: inhibitors; Histone-lysine N-methyltransferase EHMT2 (Homo sapiens), Q96KQ7; G9a H3K9 monomethylation, AlphaScreen, 2 h; further: nearly all actives have a fitted effect of over 75% in size
Target sequence (Q96KQ7 913-1193 limits assumed): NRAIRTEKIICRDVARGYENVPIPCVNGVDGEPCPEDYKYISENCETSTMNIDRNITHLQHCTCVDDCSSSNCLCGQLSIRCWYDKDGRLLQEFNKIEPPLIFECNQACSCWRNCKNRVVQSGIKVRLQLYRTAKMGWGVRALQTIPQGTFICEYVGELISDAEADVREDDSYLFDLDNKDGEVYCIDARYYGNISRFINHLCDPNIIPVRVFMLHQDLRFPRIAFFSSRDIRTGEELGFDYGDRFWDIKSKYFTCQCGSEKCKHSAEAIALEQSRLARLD
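AlphaScreen read-out: biotin-H3K9 peptide (500 nM) methylation by 20 nM enzyme with 20 uM SAM, 2 h at room temperature after 15 min compound preincubation; anti-monomethyl H3K9 antibody plus donor/acceptor beads, 10 min dark.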
BAZ2B block = qHTS Assay for Inhibitors of BAZ2B; Bromodomain adjacent to zinc finger domain protein 2B (Homo sapiens), Q9UIF8; AlphaScreen BAZ2B-H3K14Ac peptide displacement; Potency, µM (titrated, usually from 114 µM), usual class: inhibitors; 360,000 compounds, 4.4% hits; further: nearly all actives have a fitted effect of over 60% in size
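Compounds, titrated to a top concentration of 110 uM, were incubated 30 min at room temperature with preformed BAZ2B/acetyl-K14 H3 peptide complex (50 nM each). Proximity signal was measured by AlphaScreen after 20 min with beads.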
CtBP-E1A inh = qHTS Assay for Inhibitors of the CtBP/E1A Interaction | CtBP / adenovirus E1A interaction (AlphaScreen) | AlphaScreen GST-E1A/His-CtBP binding, 1536-well; active compounds read low | activity change, % (concentration not given with the values) | 340,000 compounds, 0.49% hits; in the data active means activity change below about -65%; inconclusive means mostly about -30% to -63%
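Homogeneous bead-based format: GST-tagged E1A captured on glutathione donor beads, His-tagged CtBP on nickel acceptor beads; compounds precede bead addition by 2 h at 37 °C.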
HP1b chromo inh = HTS for Inhibitors of HP1-beta Chromodomain Interactions with Methylated Histone Tails. AlphaScreen HP1-beta / biotin-H3K9me3 peptide binding. AID 540317, 2011. Potency, µM (series often up to 114 µM), actives largely listed as inhibitors. Chromobox protein homolog 1 (Homo sapiens), P83916. 390,000 compounds, 0.56% hits; further: nearly all actives have a fitted effect of over 70% in size
Target sequence (P83916 whole entry, looked up): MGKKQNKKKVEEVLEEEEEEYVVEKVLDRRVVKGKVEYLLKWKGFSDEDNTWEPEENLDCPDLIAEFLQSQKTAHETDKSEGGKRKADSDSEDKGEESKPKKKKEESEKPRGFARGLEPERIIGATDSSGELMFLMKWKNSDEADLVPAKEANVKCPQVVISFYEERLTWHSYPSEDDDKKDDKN
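Compound inhibition of the preformed complex between 50 nM HP1-beta and 50 nM biotinylated H3K9me3 peptide was read by AlphaScreen. Buffer was PBS pH 7.4 with 0.01% Tween-20. Incubations ran 30 min at room temperature, with 10 ug/mL donor/acceptor beads.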
Hits are given with their value; 0 = inactive; ? = inconclusive; - = no result shown; ! = not active in a repeat; [ ] = another dose, or the depositor's remark. Unless noted, the call rests on the fitted dose curve; in most records, active means well fitted inhibition curve with a large enough effect; inconclusive means small, poorly fitted or top-dose-only effect; inactive means no such curve, though single readings can be large or run the other way.

SMILES	Six1-Eya2 blk	JMJD2A Tudor	G9a block	BAZ2B block	CtBP-E1A inh	HP1b chromo inh
O=C(COc1ccccc1)NC1CCSc2ccccc21 (centres undefined)	0	0	6.3µM	0	0	0
CCn1c(SCC(=O)N/N=C/c2ccccc2OCC(=O)O)nnc1-c1ccc(OC)cc1	0	0	0	56µM	0	0
NC(=S)Cc1nc2n(n1)Cc1ccccc1-2	0	25µM	4µM	0	0	0
O=C(N/N=C/c1ccc(O)c(O)c1)c1cccc(S(=O)(=O)N2CCCCC2)c1	0	?	50µM	?	0	0
CCCNc1nc(NCC)nc(OC)n1	0	0	0	0	0	0
O=C(CSc1nnnn1-c1ccccc1)N1CCc2ccccc21	0	0	13µM	0	0	0
CN1CCN(c2ccc(NC(=O)c3cccc(OCc4ccccc4)c3)cc2)CC1	0	?	15.8µM	?	0	0
O=C(CC(c1cccs1)N1Cc2ccccc2C1=O)Nc1ccccc1F (centres undefined)	-	0	0	0	-	0
NC(=S)n1[nH]c(-c2ccc([N+](=O)[O-])cc2)c(N=Nc2ccc(O)cc2)c1=O	0	?	56µM	50µM	?	?
CCOc1ccc(OCCOCCN2CCCC2)cc1	0	28µM	8.9µM	?	-	0
COc1cccc(C=C2Cc3ccccc3C2=O)c1	0	-	-	-	0	-
CC(C)c1ccc(NC(=O)CNS(=O)(=O)c2ccc(F)cc2)cc1	0	0	0	0	0	0
COc1ccc(NC(=O)CSc2nc3c(cc2C#N)CN(C)CC3)cc1	0	0	11.2µM	0	0	0
O=C(Nc1ccc(F)c(F)c1)c1cc(S(=O)(=O)N2CCN(c3ccccn3)CC2)ccc1F	0	0	?	0	0	0
COc1cc(C(=O)NCCc2sc(-c3cccc(F)c3)nc2C)cc(OC)c1OC	-	0	0	0	-	0
Cc1cc(C)c(C#N)c(N2CCOCC2)n1	0	0	0	0	0	0
N#C/C(=C/c1ccc(-c2ccc(C(=O)O)c(Cl)c2)o1)C(=O)NCC1CCCO1 (centres undefined)	0	0	?	56µM	0	0
O=[N+]([O-])c1cccc(/C=N/N2CCN(c3ccccn3)CC2)c1	0	0	32µM	0	0	?
Cc1ccccc1NC(=O)Cn1c(O)c(N=NC(=O)c2ccccc2O)c2ccccc21	0	0	?	63.1µM	0	0
Cc1cc(NC(=O)C(C)SCC(=O)N(C)Cc2c(F)cccc2Cl)no1 (centres undefined)	0	0	-	-	0	0
Cc1ccc(N2C(=O)c3cccc4c(C(=O)O)ccc(c34)C2=O)cc1	-	-	0	0	-	-
Cc1ccc2c(c1)C(N1CCCC1=O)CC(c1ccco1)N2 (centres undefined)	0	0[11.4 µM]	10µM	0	0	0
Cc1ccc(S(=O)(=O)N2CCCCC2)cc1NC(=O)COC(=O)c1cccc(O)c1	0	-	-	-	0	-
CCOc1ccc(-c2nnc(SCC(=O)NCc3ccccc3)nc2-c2ccc(OCC)c(OC)c2)cc1OC	-	0	0	0	-	0
COc1ccccc1/C(C)=N/NC(=O)c1nnn(-c2nonc2N)c1C(C)C	0	20µM	0	0	0	0
SMILES	Six1-Eya2 blk	JMJD2A Tudor	G9a block	BAZ2B block	CtBP-E1A inh	HP1b chromo inh
CCCCn1c(N)c(-c2nc3ccccc3o2)c2c([N+](=O)[O-])nn(CC)c(=O)c21	0	0	0	0	0	0
Cc1[nH]n(C(N)=S)c(=O)c1C(c1ccccc1)C(C#N)C#N (centres undefined)	0	0	?	0	0	0
O=C/C(=C\Nc1ccc(Cl)cn1)c1nc2ccccc2o1	0	13µM	?	0	0	0
Cc1cc(O)c(C(c2cccc(F)c2)N2CCN(c3ccccc3)CC2)c(=O)n1Cc1ccco1 (centres undefined)	-	?	?	0	-	0
O=C(CCNS(=O)(=O)c1ccccc1)OCC(=O)c1ccc[nH]1	0	0	50.1µM	0	0	0
CCN1CCN(Cc2ccc(NC(=O)c3cc(NC(=O)c4cc(C)on4)cc(OC)c3)cc2C(F)(F)F)CC1	0	?	45µM	?	0	0
O=C(OCc1ccccc1)c1ccc(NCc2cc(O)ccc2O)cc1	0	25µM	-	-	0	?
CC(Sc1nnc(-c2cccnc2)n1N)C(=O)N1CCOCC1 (centres undefined)	0	0	0	0	0	0
O=C(NCc1ccc2c(c1)OCO2)c1cc2c(s1)CSC2	0	0	35.5µM	0	0	0
COc1ccc(C2/C=C\CN(CC(C)C)C(Cc3ccccc3)C(=O)N2Cc2ccc(F)cc2)cc1 (centres undefined)	-	0	-	-	-	0
Cc1cccc(C)c1Nc1c(-c2ccccn2)nc2ccccn12	-84	45µM	40µM	25µM	-	?
S=C(NN=C(c1ccccc1)c1ccccn1)N(Cc1ccccn1)Cc1ccccn1	-94	13µM	-	-	0	?
COc1cccc(/C=C2/C(=O)NN(c3ccc(C)c(C)c3)C2=O)c1	0	0	45µM	0	0	0
COC(=O)C1=C(O)/C(=C\c2ccc(CNC(=O)C(=O)Nc3ccc(C)c(C)c3)o2)N=C1C	0	0	50µM	0	0	0
COc1ncc2nc(CCc3ccccc3)c(=O)n(Cc3cccs3)c2n1	-	-	0[12.7 µM]	-	-	-
COc1ccc(N2CCN(c3cc(C(=O)Nc4cc(OC)c(OC)c(OC)c4)ncn3)CC2)cc1OC	0	-	-	-	0	-
c1ccc2c(c1)Sc1ccccc1N2CCN1CCCC1	-	-	0[12.7 µM]	-	-	-
Cc1ccc2nc(/C(C#N)=C/c3ccc(-c4cccc(Cl)c4)o3)[nH]c2c1	-	0	?	?	-	0
O=CNc1c(Cl)cc2c(c1Cl)Cc1cc([N+](=O)[O-])ccc1-2	0	0	-	-	0	0
O=C(Nc1cccc(-c2cccc(Cl)c2)c1)C1CCN(Cc2ccccn2)CC1	0	0	44.7µM	0	0	0
CC(C)c1nc(Nc2nc3ccccc3o2)nc2c1CCCC2	-	0	-	-	-	-
CC(C(=O)Nc1cc([N+](=O)[O-])ccc1Cl)N1CCN(c2ccc(O)cc2)CC1 (centres undefined)	0	25µM	7.9µM	0	0	71µM
Cc1ccc(Nc2nnc(SC/C(O)=C(\C#N)c3nc4ccccc4[nH]3)s2)c(C)c1	0	0	7.08µM	0	0	0
C#CCOCCOCCOCCNc1nc(N2CCOCC2)nc(N2CCN(C(=O)[C@H](CO)n3cc([C@@H](N)C(C)C)nn3)CC2)n1	0	0	-	-	0	0
